This note sets out measurements from PubChem BioAssay (NCATS).

Results filed as inconclusive are left out. Active and inactive are the calls of the source. Calls follow the shape of the dose curve; as a rule, active = well fitted inhibition curve with a large enough effect; inconclusive = small, poorly fitted or top-dose-only effect; inactive = flat fitted curve, though single readings scatter.

For this experiment, the system named is NIH3T3. As to the kind of experiment: qHTS assay to identify novel small-molecules to repurpose for Merkel cell carcinoma treatment (AID 1296009). Also: nearly all actives have a fitted effect of over 60% in size. Conditions: MCC and control cell lines, CellTiter-Glo viability, 72 h; at 44.8 µM (top of the series) unless noted. From the text:
MCC is a rare and aggressive neuroendocrine skin cancer with limited treatment options. Approximately 80% of MCCs have the Merkel cell polyomavirus (MCPyV) DNA integrated into the host genome (virus-positive: VP-MCC) and viral oncogenes drive oncogenesis. The remaining MCCs are virus-negative (VN-MCC) and are caused by UV mutagenesis. To identify novel treatments for VP-MCC and/or VN-MCC we screened three VP-MCC cell lines (WAGA, MKL-1, MKL-2), three VN-MCC cell lines (MCC-13, MCC-26, UISO), and four immortalized, non-transformed control cell lines (HaCaT, HEK293T, CRL7250, NIH-3T3) against ~2,400 compounds in the NCGC Pharmaceutical Collection (NPC) and ~1,900 compounds in the Mechanism Interrogation PlatE (MiPE). Using cell viability as a readout (CellTiter-Glo assay) we found both overlapping and distinct drugs that can be repurposed for the treatment of VP-MCC and VN-MCC.
A high-throughput screen was conducted in 1536-well white flat bottom plates (Corning) on a Kalypsys robotic system. Cell lines WAGA, MKL-1, MKL-2, MCC-13, MCC-26, UISO, HaCaT, HEK293T, CRL7250, and NIH-3T3 were screened against 2 small molecule annotated drug libraries NPC and MIPE in dose response (8 and 11 pt. respectively) measuring cell viability after 72 hours of incubation. […] A 1,536 pintool (Kalypsys) was used to transfer 23 nL of compound in DMSO to the 1,536-well assay plates. After 72 hr incubation at 37 degree celsius, 2.5 uL of CellTiter-Glo (Promega) was dispensed into each well using a BiorapTR. Plates were incubated at room temperature for 10 min, transferred to a ViewLux (PerkinElmer) and the luminescence was recorded using an exposure time of 2 seconds. Relative luminescence units (RLUs) were normalized to in-plate controls (no cells as a positive (cytotoxicity) control, DMSO as negative control) and the normalized data was processed using NCATS in-house software.
On the technique in general: Quantitative high-throughput screening tests each substance at several concentrations.
Regarding `CC1CC(=O)C2=C(O1)OC1(C)CCC3C(C)(C)C=CC(=O)C3(C)C1C2` (stereo not given), the call was inactive.

With `N[C@H]1C[C@H]1c1ccc(-c2cccc(O)c2)cc1`, the compound was called inactive.

`CC1CCC2C(C)(C)CC(C)(CO)C2(O)C1C(=O)O` (stereo not given): the outcome was inactive.

As to `C=C[C@H]1[C@H](O[C@@H]2O[C@H](CO[C@@H]3OC[C@](O)(CO)[C@H]3O)[C@@H](O)[C@H](O)[C@H]2O)OC=C2C(=O)OCC[C@H]21`, the outcome is “inactive [at 17.4 µM]”.

With `CC1(C)CC[C@]2(C(=O)O[C@@H]3O[C@H](CO)[C@@H](O)[C@H](O)[C@H]3O)CC[C@]3(C)C(=CCC4[C@@]5(C)C[C@@H](O)[C@H](O)C(CO)(CO)C5CC[C@]43C)C2[C@@H]1O` (stereo not given in full), the outcome was “inactive [at 17.4 µM]”.

With `CCOc1nc2cccc(C(=O)OCc3oc(=O)oc3C)c2n1Cc1ccc(-c2ccccc2-c2noc(O)n2)cc1`, the outcome was inactive.

Turning to `O=C(O[C@H]1[C@@H]2C=CO[C@@H](O[C@@H]3O[C@H](CO)[C@@H](O)[C@H](O)[C@H]3O)[C@@H]2[C@@]2(CO)O[C@@H]12)c1ccc(O)cc1`, the outcome is “inactive [at 17.4 µM]”.

In the case of `C[C@]12CCC(=O)C=C1[C@@H](O)C[C@@H]1[C@@H]2[C@@H](O)C[C@@]2(C)[C@H]1CC[C@]2(O)C(=O)CO`, the compound was called inactive.

On to `NC(=O)c1ccc(OCC2NC(=O)C3CCCN3C2=O)cc1` (stereo not given), for which the outcome was inactive.

`CC(C)(C)NCc1cc(Nc2ccnc3cc(Cl)ccc23)c2c(c1O)CCCC2`: the outcome is “inactive [at 0.588 µM]”.

As for `CC1(CCC(=O)O)C(=O)C=CC23CC4CC(OC4(C)C2O)C13` (stereo not given), the outcome was inactive.

With `CNC(=O)c1ccc2cc([C@@]3(O)CCn4cncc43)ccc2c1`, the call was inactive.

Turning to `CC(=O)OC(C)OC(=O)C(C)c1ccc(-c2ccccc2)c(F)c1` (stereo not given), the outcome was inactive.

Turning to `C=C1CCC2C(C)(C)CC(=O)CC2(C)C1CCC(C)CCOC(C)=O` (stereo not given), the result was inactive.

Regarding `COc1cc(/C=C/C(=O)O[C@H]2[C@H](O)[C@@H](CO)O[C@@]2(CO)O[C@H]2O[C@H](COC(=O)c3ccc(O)cc3)[C@@H](O)[C@H](O)[C@H]2O)cc(OC)c1OC`, the outcome is “inactive [at 17.4 µM]”.

As for `CCOC(=O)c1ccnc(CNCC(=O)N(CC)CCN(C)C)c1`, the compound was called inactive.

For the compound `CCOC(=O)Nc1nc2ccccc2[nH]1`, the result was inactive.

In the case of `Cc1cc(C)c(S(=O)(=O)N(Cc2ccc(-c3cccc(S(C)(=O)=O)c3)cc2)Cc2ccc(C(F)(F)F)o2)c(C)c1`, the outcome was inactive.

Regarding `COc1cc([C@H]2OC[C@@H]3[C@@H](c4ccc(O[C@@H]5O[C@H](CO)[C@@H](O)[C@H](O)[C@H]5O)c(OC)c4)OC[C@]23O)ccc1O`, the outcome was “inactive [at 17.4 µM]”.

Regarding `O=C(O)CCc1cccc(O[C@@H]2O[C@H](CO)[C@@H](O)[C@H](O)[C@H]2O)c1O`, the compound was called inactive.

`C=C1CC[C@H]2[C@@](C)(CCC(O)[C@@]2(C)CO)[C@@H]1C/C=C(/C(=O)O)C(O)CO` (stereo not given in full): the outcome was inactive.

For `CC1C(=O)CC2C3C(O)CC(C(=O)O)C12CC3(C)C` (stereo not given), the call was inactive.

In the case of `CC(=O)O[C@@H]1C[C@]2(C)[C@@]3(CCC4[C@@]5(C)CC[C@H](O[C@@H]6O[C@H](C(=O)O)[C@@H](O)[C@H](O[C@@H]7O[C@H](CO)[C@H](O)[C@H](O)[C@H]7O[C@@H]7O[C@@H](C)[C@H](O)[C@@H](O)[C@H]7O[C@@H]7OC[C@](O)(CO)[C@H]7O)[C@H]6O[C@@H]6O[C@H](CO)[C@H](O)[C@H](O)[C@H]6O)C(C)(C)C5CC[C@]42C)O[C@@H](O)[C@]12C3CC(C)(C)[C@@H](OC(=O)/C=C/c1ccc(O)c(O)c1)[C@@H]2OC(=O)/C=C/c1ccccc1` (stereo not given in full), the outcome is “inactive [at 9.27 µM]”.

With `CCCC1=CC2=C(CO1)C(=O)C(C)(OC(=O)c1c(C)cc(OC)cc1O)C(O)C2` (stereo not given), the outcome was “inactive [at 17.4 µM]”.

In the case of `CC(C)(O)C1CC=C(C(=O)OCC2OC(Oc3c(O)cc(C(=O)O)cc3O)C(O)C(O)C2O)CC1` (stereo not given), the outcome is “inactive [at 17.4 µM]”.

Turning to `COc1cc(C[C@H]2COC(=O)[C@@H]2Cc2ccc(O)c(OC)c2)ccc1O`, the compound was called inactive.

In the case of `COc1c2c(c(C)c3c1C(=O)OC3)OC1(C)CC(O)C3(O)C(C)(C)OC(=O)CCC3(C)C1C2` (stereo not given), the outcome is “inactive [at 17.4 µM]”.

In the case of `FC(F)(F)c1cc(C(F)(F)F)c2ccc3nc(-c4nnco4)cn3c2n1`, the compound was classed as inactive.

For the compound `O=C(NC[C@H](O)CN1CCc2ccccc2C1)c1cc(NC2COC2)ncn1`, the outcome was inactive.

For the compound `COC1CC(OC2CCC3(C)C(=CCC4C3CCC3(C)C(C(C)O)CCC43O)C2)OC(C)C1OC1OC(C)C(OC2OC(COC3OC(COC4OC(CO)C(O)C(O)C4O)C(O)C(O)C3O)C(O)C(O)C2O)C(OC)C1O` (stereo not given), the outcome is “inactive [at 9.27 µM]”.

Turning to `COC(=O)C1C(c2ccc(O)cc2)C(C(=O)OC)C1c1ccc(O)cc1` (stereo not given), the call was inactive.

As for `C[C@@H]1C[C@H](O[C@@H]2O[C@H](CO[C@@H]3OC[C@](O)(CO)[C@H]3O)[C@@H](O)[C@H](O)[C@H]2O)CC(C)(C)[C@H]1/C=C/[C@@H](C)O`, the outcome was “inactive [at 17.4 µM]”.

On to `CC(C)C1=CC2=CCC3[C@](C)(CCC[C@@]3(C)C(=O)O)C2CC1=O` (stereo not given in full), for which the result was inactive.

With `CN1C(=O)c2ccccc2-n2c(nc3ccccc3c2=O)[C@@]12O[C@H]2c1ccccc1`, the compound was classed as inactive.

Turning to `NCc1c[nH]c(=S)n1C1CCc2c(F)cc(F)cc2C1` (stereo not given), the result was inactive.

As to `O=C1N(CC2CCCCN2)CCN1c1ccccc1` (stereo not given), the call was inactive.

As for `COc1cc(CC(COC2OC(CO)C(O)C(O)C2O)c2cc(/C=C/CO)cc(OC)c2O)ccc1O` (stereo not given), the outcome is “inactive [at 17.4 µM]”.

Turning to `CCC[C@@H]1C[C@@H](C(=O)N[C@@H]([C@H]2O[C@H](SC)[C@H](O)[C@@H](O)[C@@H]2O)[C@@H](C)O)N(C)C1`, the compound was called inactive.

Regarding `C=CCc1ccc(O[C@@H]2O[C@H](CO)[C@@H](O)[C@H](O)[C@H]2O)c(OC)c1`, the compound was called inactive.

In the case of `COC1CCCC/C(C)=C/C2C=C(C)C(C)C3C(CC(C)C)NC(=O)C23C(=O)C1` (stereo not given), the outcome was “inactive [at 17.4 µM]”.
